Shown are actives, neighbours in structure and some others; about 6.5% of the full set was active somewhere.
VACV mCherry inh = qHTS for Stage-Specific Inhibitors of Vaccinia Orthopoxvirus: mCherry Reporter Primary qHTS; Vaccinia virus mCherry reporter infection, fluorescence; Potency, µM (highest dose often 36.5 µM), without a hit: at the highest dose activity change, negative = inhibition, actives largely listed as inhibitors; actives 0.63% (n = 310,000); AID 720579, 2013; calls by dose curve; tested in A549 cells; also: potency is read from the fitted curve at half-maximal effect; nearly all actives have a fitted effect of over 35% in size
Lassa entry inh = qHTS for Inhibitors of binding or entry into cells for Lassa Virus | Potency, µM (highest dose often 37.9 µM), for the others: top-dose activity change, negative = inhibition, actives largely listed as inhibitors | AID 540256, 2011 | Lassa virus pseudotype entry inhibition, cell reporter | actives 1.2% (n = 300,000); calls by dose curve; tested in HEK293 cells; also: potency is read from the fitted curve at half-maximal effect; nearly all actives have a fitted effect of over 50% in size
Marburg entry inh = qHTS for inhibitors of binding or entry into cells for Marburg Virus | Potency, µM (series often up to 37.8 µM), inactives show top-dose activity change, negative = inhibition, usual class: inhibitors | actives 1.8% (n = 300,000) | Marburg virus pseudotyped entry inhibition, cell reporter | AID 540276, 2011; calls by dose curve; tested in HEK293 cells; also: potency is read from the fitted curve at half-maximal effect
FMDV antiviral = High Throughput Screening for Foot and Mouth Disease Virus Antivirals | FMDV antiviral cell-based qHTS | Potency, µM (top dose mostly 57.9 µM), without a hit: top-dose activity change, negative = inhibition, usual class: inhibitors | actives 1.2% (n = 410,000) | AID 1159524, 2015; calls by dose curve; tested in HEK293T cells; also: read-out not given here; potency is read from the fitted curve at half-maximal effect; nearly all actives have a fitted effect of over 45% in size
HCMV antiviral = qHTS Assay for inhibitors of the human cytomegalovirus (HCMV). HFF cells, HCMV-luciferase reporter, 72 h; stronger effect = lower value. activity change, negative = inhibition, % at 57.5 µM. actives 4.5% (n = 410,000); in the data active = activity change below about -60%; inconclusive = no clear call, values can overlap the other calls; inactive = above about -39%
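Compounds were evaluated in HFFs infected with an HCMV luciferase reporter virus (MOI 1 PFU/cell). Luciferase in lysates collected 72 h post infection served as the replication measure.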
Vaccinia Venus = qHTS for Stage-Specific Inhibitors of Vaccinia Orthopoxvirus: Venus Reporter Primary qHTS; Vaccinia virus Venus reporter expression, fluorescence; Potency, µM (top dose mostly 36.5 µM), without a hit: at the top dose activity change, negative = inhibition, usual class: inhibitors; actives 0.46% (n = 330,000); calls by dose curve; tested in A549 cells; also: potency is read from the fitted curve at half-maximal effect; nearly all actives have a fitted effect of over 30% in size
Starred values were filed as active, the others as inactive; i = inactive; ? = inconclusive; · = no result given; ! = a repeat was not active; [ ] = dose if it differs, or a comment. % is scaled to controls: 0 for no effect and ±100 for the full control effect.

SMILES | VACV mCherry inh | Lassa entry inh | Marburg entry inh | FMDV antiviral | HCMV antiviral | Vaccinia Venus
COc1ccc(CN2CCc3ccc(NC(=O)CCc4ccccc4OC)cc3C2)c(O)c1 | ? | ? | ? | ? | -72.2* | -29.9%
CN(C)S(=O)(=O)c1cccc(-c2csc(N/N=C/c3ccco3)n2)c1 | ? | -5.7% | -26.0%[46.1 µM] | -20.5% | -37.3 | -18.8%
Cc1ccc(S(=O)(=O)N2CCc3ccccc3CC2)cc1 | i | ? | ? | -3.4% | -78.0* | -11.0%
Cc1ccc(Nc2nc(OC(C(F)(F)F)C(F)(F)F)nc(N3CCOCC3)n2)cc1 | · | 11.0% | 1µM* | ? | -1.0 | -46.7%
COc1ccccc1N1CCN(C(=O)c2cc3c(C)nc4ccccc4c3o2)CC1 | ? | 11.2µM* | ? | ? | -61.4* | ?
CC1(Cc2ccc(C(F)(F)F)o2)C(=O)Nc2cc(-c3ccc(F)cc3F)ccc21 (configuration not stated) | i | · | · | ? | -99.7* | -2.0%
CCc1ccc(S(=O)(=O)c2cn(Cc3ccccc3)c3cc(N4CCCC4)c(F)cc3c2=O)cc1 | 2.0% | 11.3%[46.1 µM] | · | 6.4% | -3.6 | -11.3%
O=C(NC1CCN(Cc2ccccc2)CC1)c1cccc(S(=O)(=O)Nc2ccc(Br)cc2)c1 | -19.2% | ? | ? | -19.7% | -68.6* | ?
CCN1CCN(C(=O)Cn2ncc3c4ccccc4n(Cc4c(C)cc(C)cc4C)c3c2=O)CC1 | -2.9%[7.34 µM] | -25.0%[46.1 µM] | ? | 0.0% | -60.3* | 3.3%[7.34 µM]
Cc1ccc(Cl)cc1NC(=O)C1CCN(C(=O)c2cnn(-c3ccccc3)c2-n2cccc2)CC1 | -20.3% | 3.1%[46.1 µM] | ? | ? | -12.4 | -10.2%
Cc1cc(C)c(Cn2c(=O)n(CCCC(=O)NCc3ccc4c(c3)OCO4)c(=O)c3sccc32)c(C)c1 | -7.7% | 4.9%[46.1 µM] | -0.3%[46.1 µM] | -16.4% | 31.2 | -14.1%
CCOc1cccc(CC(=O)NCc2ccc3c(c2)CCN3C(=O)c2cccc(C)c2)c1OCC | ? | 11.2µM* | ? | 14.1µM* | -67.4* | ?
Cc1c(N=C2C=C(Br)C(=O)C(Br)=C2)c(=O)n(-c2ccccc2)n1C | -13.4% | -8.8% | 2.0%[46.1 µM] | 1.8% | -30.7 | -2.9%
CC1=C(C)C(=O)C(N2CCOCC2)=CC1=O | · | · | 0.6% | 0.0% | -68.4* | ·
CCCN1CNc2c(c(=O)[nH]c(=S)n2CCc2cc(OC)cc(OC)c2)C1 | i | · | · | · | · | -19.1%
CCN(CC)C(=O)c1cc2c(=O)n3cccc(C)c3nc2s1 | -15.6% | 15.8% | ? | 44.2% | 108.8 | 0.8%
COc1ccc(NC(=O)N2CCc3nc(COc4ccccc4)c4c(c3C2)CO[C@@H](C)C4)cc1 | · | · | -18.9%[14.2 µM] | · | · | ·
CSc1nc2nccc(-c3ccc(Oc4ccccc4)cc3)n2n1 | · | 15.8µM* | ? | -27.6% | -17.3 | ?
CSc1ccc(C(=O)C2CCCN(Cc3cccnc3)C2)cc1 (configuration not stated) | -5.3% | -1.3% | -25.4%[46.1 µM] | ? | -62.0* | -8.7%
Cc1ccc(S(=O)(=O)N[C@@H](Cc2ccccc2)C(=O)CCl)cc1 | -14.3% | 4.61µM* | 10.3µM* | 31.6µM* | 21.3 | ?
CCC(C)(C)n1nnnc1C(c1cc2cc(C)cc(C)c2[nH]c1=O)N1CCN(Cc2ccc3c(c2)OCO3)CC1 (configuration not stated) | -9.9% | 1.2% | 11.8% | 5.62µM* | -60.3* | -12.0%
Cc1cc(=O)[nH]c2nnc(SCc3cccc(F)c3)n12 | i | -0.4%[46.1 µM] | · | 25.8% | ? | -3.7%
Cc1cccc(N=c2oc3cc(O)ccc3cc2C(N)=O)c1 | -21.9% | -11.7% | ? | 3.6% | -61.2* | ?
CCOc1cc(CNc2ccccc2)cc(Br)c1OCC(=O)NC(C)(C)C | ? | ? | ? | · | -96.8* | ?
CCCCNC(=O)N[C@H]1CC[C@@]23CCCN2C(=O)CCC[C@H]3[C@H]1C | · | · | · | · | -7.9 | ·
COc1ccc(C(=O)NCC(c2cccnc2)N2CCN(c3ccccc3F)CC2)cc1OC (configuration not stated) | -9.1% | 16.4%[46.1 µM] | · | -24.7% | -9.6 | -22.1%
Cn1c(O)c(N=NC(=O)c2ccccc2O)c2ccccc21 | -15.5% | ? | ? | -3.9% | 129.7 | -12.8%
CC(C)N1C/C(=C/c2ccsc2)C(=O)/C(=C/c2ccsc2)C1 | -17.9% | 3.98µM* | ? | 15.8µM* | -84.6* | -8.8%
